The source of these data is paper PMC11062922 (Nature Chemical Biology, 2023).

Where two headings read alike, the source gives them in different places.

Common to all, as to design: species or system human, MV4-11 + K-562 + COLO205 + SK-N-BE2 + OVCAR-8
Assay [1] concerns AURKA. Particulars: read-out: apparent Kd, n = 1.
Assay [2] deals with BCR. Particulars: read-out: apparent Kd, n = 1.
Assay [3] relates to CAMKK2. Conditions: read-out: apparent Kd, n = 1.
Assay [4] concerns CHEK1. Particulars: read-out: apparent Kd, n = 1.
For assay [5], the system named is EPHA4. Conditions: read-out: apparent Kd, n = 1.
Assay [6] relates to EPHA5. Conditions: read-out: apparent Kd, n = 1.
The test system of assay [7] is EPHB2. Conditions: read-out: apparent Kd, n = 1.
Assay [8] concerns EPHB4. Particulars: read-out: apparent Kd, n = 1.
Assay [9] concerns MARK3. Conditions: read-out: apparent Kd, n = 1.
The test system of assay [10] is PRKACA. Conditions: read-out: apparent Kd, n = 1.
The test system of assay [11] is PRKACB. Particulars: read-out: apparent Kd, compound concentrations: 100 nM and 1000 nM (sheet 'Samples'), n = 1.
In assay [12] the test system is PRKAG2. Conditions: read-out: apparent Kd, n = 1.
Assay [13] relates to RPS6KA4. Conditions: read-out: apparent Kd, n = 1.
For assay [14], the system named is TNK1. Conditions: read-out: apparent Kd, n = 1.
The test system of assay [15] is TNK2. Particulars: read-out: apparent Kd, n = 1.
For assay [16], the system named is CSNK1D. Conditions: read-out: apparent Kd; compound concentrations:100 nM and 1000 nM (sheet 'Samples'); n = 1.
The subject of assay [17] is MAPK9. Particulars: read-out: apparent Kd; compound concentrations:100 nM and 1000 nM (sheet 'Samples'); n = 1.
Assay [18] deals with STK4. Particulars: read-out: apparent Kd; compound concentrations:100 nM and 1000 nM (sheet 'Samples'); n = 1.
Setting [19] is: compound concentrations:100 nM and 1000 nM (sheet 'Samples').

For `O=C1N=C(NCCc2ccc(Cl)cc2)S/C1=C\c1ccc2ncccc2c1` [RO4498479-000], the potency estimated from few doses in assay [1] (compound concentrations: 100 nM and 1000 nM (sheet 'Samples'), CATDS: 1.0602350822893101E-2) is 486 nM; in assay [2] (compound concentrations: 100 nM and 1000 nM (sheet 'Samples'), CATDS: 1.6408594866795901E-2), 215 nM; in [3] (compound concentrations: 100 nM and 1000 nM (sheet 'Samples'), CATDS: 9.9016852028132405E-3) it was 568 nM; in [4] (compound concentrations: 100 nM and 1000 nM (sheet 'Samples'), CATDS: 7.8682297996918397E-3), 1070 nM; in assay [5] (compound concentrations: 100 nM and 1000 nM (sheet 'Samples'), CATDS: 1.4543255052935199E-2), 263 nM; in assay [6] (compound concentrations: 100 nM and 1000 nM (sheet 'Samples'), CATDS: 2.0414571032165901E-2), 153 nM. For the same compound, the potency estimated from few doses in [7] (compound concentrations: 100 nM and 1000 nM (sheet 'Samples'), CATDS: 1.7636169639023699E-2) is 191 nM; in assay [8] (compound concentrations: 100 nM and 1000 nM (sheet 'Samples'), CATDS: 2.15431657098582E-2), 141 nM; in assay [9] (compound concentrations: 100 nM and 1000 nM (sheet 'Samples'), CATDS: 8.4864305198955707E-3) it was 848 nM; in assay [10] (compound concentrations: 100 nM and 1000 nM (sheet 'Samples'), CATDS: 8.4640851007318392E-3), 854 nM; in [11] (CATDS: 9.3487346254019794E-3) it was 654 nM; in [12] (compound concentrations: 100 nM and 1000 nM (sheet 'Samples'), CATDS: 1.04447346657642E-2), 503 nM. Also, the potency estimated from few doses in [13] (compound concentrations: 100 nM and 1000 nM (sheet 'Samples'), CATDS: 7.6189107816006501E-3) was 1190 nM; in [14] (compound concentrations: 100 nM and 1000 nM (sheet 'Samples'), CATDS: 1.8006750719606699E-2), 185 nM; in [15] (compound concentrations: 100 nM and 1000 nM (sheet 'Samples'), CATDS: 1.88242032678454E-2), 173 nM.
Turning to `CCn1c(-c2nonc2N)nc2c(C#CC(C)(C)O)nc(OC[C@@H](N)c3ccccc3)cc21` [GSK938890A], the potency estimated from few doses in assay [10] (compound concentrations: 100 nM and 1000 nM (sheet 'Samples'), CATDS: 0.21319960399835) is 22.6 nM; in [11] (CATDS: 0.177486762785802), 30.8 nM.
With `Cl.NCc1ccc(-c2nc(-c3ccc(Cl)c(O)c3)c(-c3ccncc3)[nH]2)cc1` [SB-476429-A], the potency estimated from few doses in [16] is 1290 nM.
In the case of `CN(c1ccc(NC(=O)N2CCN(CCCN3CCOCC3)CC2)cc1)c1ccnc(Nc2ccc(CS(C)(=O)=O)cc2)n1.Cl` [GW830899A], the potency estimated from few doses in assay [1] (compound concentrations: 100 nM and 1000 nM (sheet 'Samples'), CATDS: 2.4317426688995499E-2) was 955 nM; in assay [3] (compound concentrations: 100 nM and 1000 nM (sheet 'Samples'), CATDS: 1.7762622720353199E-2) it was 2190 nM; in assay [5] (compound concentrations: 100 nM and 1000 nM (sheet 'Samples'), CATDS: 2.15154621578117E-2), 1270 nM; in [6] (compound concentrations: 100 nM and 1000 nM (sheet 'Samples'), CATDS: 2.2767251891404602E-2) it was 1110 nM; in assay [9] (compound concentrations: 100 nM and 1000 nM (sheet 'Samples'), CATDS: 1.9647586530532599E-2), 1610 nM; in assay [11] (CATDS: 1.9426092751651199E-2) it was 1660 nM. Moreover, the potency estimated from few doses in [15] (compound concentrations: 100 nM and 1000 nM (sheet 'Samples'), CATDS: 3.2652944878228798E-2) was 544 nM.
Consider `Cc1ccc(Nc2ccnc(Nc3ccc4c(c3)CS(=O)(=O)C4)n2)cc1O.Cl` [GW579362A], for which the potency estimated from few doses in assay [1] (compound concentrations: 100 nM and 1000 nM (sheet 'Samples'), CATDS: 4.77260985286359E-2) was 393 nM; in [2] (compound concentrations: 100 nM and 1000 nM (sheet 'Samples'), CATDS: 4.5785194143174703E-2) it was 428 nM.
On to `CC(C)N1CCC(n2cnc(-c3ccc(F)cc3)c2-c2ccnc(N)n2)CC1` [SB-223132], for which the potency estimated from few doses in assay [1] (setting [19]) was 931 nM; in assay [2] (setting [19]), 660 nM; in [3] (setting [19]), 940 nM; in assay [4] (setting [19]), 1740 nM; in [16], 25.1 nM; in [5] (setting [19]), 692 nM. In addition, the potency estimated from few doses was 545 nM in assay [6] (setting [19]); 385 nM in [7] (setting [19]); 314 nM in [8] (setting [19]); 1770 nM in [9] (setting [19]); 1710 nM in assay [10] (setting [19]); 1040 nM in assay [12] (setting [19]). Also, the potency estimated from few doses in assay [15] (setting [19]) was 374 nM.
Take `CNC(=O)c1ccccc1Nc1nc(Nc2ccc(N3CCOCC3)cc2)ncc1Cl.Cl` [GSK1576028A]: the potency estimated from few doses in assay [1] (setting [19]) is 11 nM; in assay [2] (setting [19]), 781 nM; in assay [17], 220 nM; in [12] (setting [19]), 587 nM; in assay [13] (setting [19]) it was 427 nM; in assay [18], 675 nM. The potency estimated from few doses in [14] (setting [19]) is 7.93 nM; in assay [15] (setting [19]), 731 nM.
